“And” between values parts separate entries of the source, which are not always exact repeats. Equal values may be shown once. Compounds without any hit were thinned out: in the full panel of roughly 79,000, 15% have a hit. Some structures have more than one record in an assay (separate samples or runs), and their calls can disagree. The source made the active and inactive calls. Rule as the data show it: active = growth inhibition above about 70%; inactive = the rest.

Experiment [1] can be described thus: NCI Yeast Anticancer Drug Screen. Data for the rad50 strain (AID 155).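 Also: 0% = growth of vehicle-only cultures of the same strain.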 Conditions: S. cerevisiae rad50 strain growth inhibition, stronger effect = higher value. In outline:
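Compounds were tested on a yeast strain with an engineered DNA damage repair alteration; the reported value is growth inhibition normalised to vehicle treatment.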

A short description of experiment [2]: NCI Yeast Anticancer Drug Screen. Data for the mec2-1 strain (AID 157). Conditions: S. cerevisiae mec2-1 strain, stronger effect = higher value. In outline:
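Vehicle-treated cultures served as reference for growth inhibition of compound-exposed mec2-1 yeast.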

Experiment [3] can be described thus: NCI Yeast Anticancer Drug Screen. Data for the sgs1 mgt1 strain (AID 161).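 Also: 0% = growth of cultures given vehicle only.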 Conditions: S. cerevisiae sgs1 mgt1 strain, stronger effect = higher value. The method, boiled down:
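Test agents were incubated with a DNA-repair-mutant yeast strain. Growth was then read and compared against vehicle-treated controls.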

A short description of experiment [4]: NCI Yeast Anticancer Drug Screen. Data for the cln2 rad14 strain (AID 165).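 Also: 0% = growth equal to vehicle treated cultures.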 Conditions: S. cerevisiae cln2 rad14 strain, stronger effect = higher value. In outline:
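Each compound was tested on cln2 rad14 yeast. Inhibition of growth was calculated against vehicle-exposed controls.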

The nature of experiment [5]: NCI Yeast Anticancer Drug Screen. Data for the bub3 strain (AID 167). Particulars: S. cerevisiae bub3 mutant strain, stronger effect = higher value. The method, boiled down: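 Growth of a checkpoint-deficient yeast mutant is measured after compound exposure. Values represent inhibition relative to vehicle.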
A short description of experiment [6]: NCI Yeast Anticancer Drug Screen. Data for the mlh1 rad18 strain (AID 175). Particulars: S. cerevisiae mlh1 rad18 strain growth inhibition, stronger effect = higher value. The method, boiled down:
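Vehicle-treated cultures served as the reference for growth inhibition in a yeast strain carrying DNA damage repair alterations exposed to each compound.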

Where [7] appears, read: at 5.0 µM (retest, dose inferred, filed as 0.5).
Where [8] appears, read: at 50.0 µM (retest, dose inferred, filed as 5.0).

With `ON=C(Cc1ccccc1)Cc1ccccc1`, the growth inhibition in experiment [1] (setting [7]) is 7% (inactive); in experiment [1] (setting [8]) it was -7% (inactive); in experiment [1] (at 50.0 µM) it was 20.4% (inactive) and 1.3% (inactive); in experiment [2] (setting [7]), -4% (inactive); in experiment [2] (setting [8]), -8% (inactive); in experiment [2] (at 50.0 µM), 5.7% (inactive) and -6.9% (inactive). Moreover, the growth inhibition in experiment [3] (setting [7]) is 1% (inactive); in experiment [3] (setting [8]), 34% (inactive); in experiment [3] (at 50.0 µM) it was 23.2% (inactive) and 82.5% (active); in experiment [4] (setting [7]), 2% (inactive); in experiment [4] (setting [8]), -8% (inactive); in experiment [4] (at 50.0 µM) it was 46.2% (inactive) and -4.6% (inactive). For the same molecule, the growth inhibition was -83% (inactive) in experiment [5] (setting [7]); -3% (inactive) in experiment [5] (setting [8]); -2.8% (inactive) and 17.2% (inactive) in experiment [5] (at 50.0 µM); 1% (inactive) in experiment [6] (setting [7]); 9% (inactive) in experiment [6] (setting [8]); 61.8% (inactive) and 27.9% (inactive) in experiment [6] (at 50.0 µM).

As to `O=C1N(c2ccccc2)C(=O)N1c1ccccc1`, the growth inhibition in experiment [1] (setting [7]) is -8% (inactive); in experiment [1] (setting [8]) it was -6% (inactive); in experiment [1] (at 50.0 µM) it was 1.05% (inactive) and 0.3% (inactive); in experiment [2] (setting [7]) it was -19% (inactive); in experiment [2] (setting [8]) it was -1% (inactive); in experiment [2] (at 50.0 µM), 25.6% (inactive) and -2.2% (inactive). Besides, the growth inhibition was -11% (inactive) in experiment [3] (setting [7]); 3% (inactive) in experiment [3] (setting [8]); 43.2% (inactive) and -12.2% (inactive) in experiment [3] (at 50.0 µM); 20% (inactive) in experiment [4] (setting [7]); 17% (inactive) in experiment [4] (setting [8]); 0.1% (inactive) and -20.9% (inactive) in experiment [4] (at 50.0 µM). Also, the growth inhibition in experiment [5] (setting [7]) was 14% (inactive); in experiment [5] (setting [8]), 17% (inactive); in experiment [5] (at 50.0 µM), 22.1% (inactive) and -12.4% (inactive); in experiment [6] (setting [7]) it was -16% (inactive); in experiment [6] (setting [8]) it was -11% (inactive); in experiment [6] (at 50.0 µM) it was 28.6% (inactive) and 2.3% (inactive).

With `COC1CC2CCC(C)[C@](O)(O2)C(=O)C(=O)N2CCCCC2C(=O)OC(C(C)CC2CCC(O)C(OC)C2)CC(=O)C(C)C=C(C)C(OC(=O)CN(C)C)C(OC)C(=O)C(C)CC(C)/C=C/C=C/C=C\1C` (stereo partly specified), the growth inhibition in experiment [1] (setting [7]) was 37% (inactive); in experiment [1] (setting [8]) it was 97% (active); in experiment [1] (at 50.0 µM), 89% (active); in experiment [2] (setting [7]) it was 46% (inactive); in experiment [2] (setting [8]), 97% (active); in experiment [2] (at 50.0 µM) it was 92.5% (active). For the same molecule, the growth inhibition in experiment [3] (setting [7]) was 97% (active); in experiment [3] (setting [8]) it was 96% (active); in experiment [3] (at 50.0 µM) it was 92% (active); in experiment [4] (setting [7]), 95% (active); in experiment [4] (setting [8]), 94% (active); in experiment [4] (at 50.0 µM), 85.4% (active). Moreover, the growth inhibition in experiment [5] (setting [7]) was 50% (inactive); in experiment [5] (setting [8]), 98% (active); in experiment [5] (at 50.0 µM), 91.7% (active); in experiment [6] (setting [7]) it was 97% (active); in experiment [6] (setting [8]), 96% (active); in experiment [6] (at 50.0 µM) it was 89.8% (active).

For `NC(C/[N+]([O-])=N/O)C(=O)O` (stereo unspecified), the growth inhibition is 18% (inactive) in experiment [1] (setting [7]); 21% (inactive) in experiment [1] (setting [8]); 40.7% (inactive) and 47.2% (inactive) and 57.1% (inactive) in experiment [1] (at 50.0 µM); 10% (inactive) in experiment [2] (setting [7]); 13% (inactive) in experiment [2] (setting [8]); 11.1% (inactive) and 22.1% (inactive) and 33.5% (inactive) in experiment [2] (at 50.0 µM). Moreover, the growth inhibition is 46% (inactive) in experiment [3] (setting [7]); 51% (inactive) in experiment [3] (setting [8]); 36.2% (inactive) and 39.5% (inactive) and 48.1% (inactive) in experiment [3] (at 50.0 µM); 37% (inactive) in experiment [4] (setting [7]); -28% (inactive) in experiment [4] (setting [8]); 5.75% (inactive) and 1.45% (inactive) and 18.8% (inactive) in experiment [4] (at 50.0 µM). For the same molecule, the growth inhibition in experiment [5] (setting [7]) was 46% (inactive); in experiment [5] (setting [8]), 4% (inactive); in experiment [5] (at 50.0 µM) it was -0.3% (inactive) and 17.1% (inactive) and 21.9% (inactive); in experiment [6] (setting [7]), 25% (inactive); in experiment [6] (setting [8]), 38% (inactive); in experiment [6] (at 50.0 µM), 31.9% (inactive) and 35.6% (inactive) and 46.6% (inactive).

In the case of `Nc1cc2c(cc1[N+](=O)[O-])[nH]c1c(-c3ccccc3)nccc12`, the growth inhibition in experiment [1] (setting [7]) was 9% (inactive); in experiment [1] (setting [8]), 97% (active); in experiment [1] (at 50.0 µM), 99.2% (active); in experiment [2] (setting [7]), -5% (inactive); in experiment [2] (setting [8]) it was 99% (active); in experiment [2] (at 50.0 µM), 96.4% (active). The growth inhibition was 10% (inactive) in experiment [3] (setting [7]); 99% (active) in experiment [3] (setting [8]); 99.3% (active) in experiment [3] (at 50.0 µM); 1% (inactive) in experiment [4] (setting [7]); 89% (active) in experiment [4] (setting [8]); 99.1% (active) in experiment [4] (at 50.0 µM). Moreover, the growth inhibition in experiment [5] (setting [7]) is 28% (inactive); in experiment [5] (setting [8]), 98% (active); in experiment [5] (at 50.0 µM), 99.2% (active); in experiment [6] (setting [7]), 2% (inactive); in experiment [6] (setting [8]), 98% (active); in experiment [6] (at 50.0 µM) it was 98.9% (active).

As for `CCOC(=O)Nc1c(C)cc(C)c(Br)c1C`, the growth inhibition in experiment [1] (setting [7]) was -3% (inactive); in experiment [1] (setting [8]) it was -3% (inactive); in experiment [1] (at 50.0 µM), 97.2% (active); in experiment [2] (setting [7]) it was -12% (inactive); in experiment [2] (setting [8]), 6% (inactive); in experiment [2] (at 50.0 µM), 98.7% (active). In addition, the growth inhibition was 1% (inactive) in experiment [3] (setting [7]); 12% (inactive) in experiment [3] (setting [8]); 94.9% (active) in experiment [3] (at 50.0 µM); 0% (inactive) in experiment [4] (setting [7]); -20% (inactive) in experiment [4] (setting [8]); 98.9% (active) in experiment [4] (at 50.0 µM). Further, the growth inhibition in experiment [5] (setting [7]) is -5% (inactive); in experiment [5] (setting [8]), -8% (inactive); in experiment [5] (at 50.0 µM), 98.6% (active); in experiment [6] (setting [7]), 9% (inactive); in experiment [6] (setting [8]), 22% (inactive); in experiment [6] (at 50.0 µM), 99.2% (active).

Turning to `CCCCCCCCCCCCCC1=NCC(c2ccc3ccccc3c2)O1` (stereo unspecified), the growth inhibition in experiment [1] (setting [7]) was -4% (inactive); in experiment [1] (setting [8]), -13% (inactive); in experiment [1] (at 50.0 µM) it was -1.9% (inactive); in experiment [2] (setting [7]), -4% (inactive); in experiment [2] (setting [8]), -2% (inactive); in experiment [2] (at 50.0 µM), 4.95% (inactive). In addition, the growth inhibition in experiment [3] (setting [7]) is -4% (inactive); in experiment [3] (setting [8]), -23% (inactive); in experiment [3] (at 50.0 µM), -12.6% (inactive); in experiment [4] (setting [7]), -6% (inactive); in experiment [4] (setting [8]) it was -27% (inactive); in experiment [4] (at 50.0 µM), 10.3% (inactive). Also, the growth inhibition in experiment [5] (setting [7]) is 1% (inactive); in experiment [5] (setting [8]), -6% (inactive); in experiment [5] (at 50.0 µM), -4.7% (inactive); in experiment [6] (setting [7]), -2% (inactive); in experiment [6] (setting [8]), -6% (inactive); in experiment [6] (at 50.0 µM) it was -1.95% (inactive).
